This is an account of results in PubChem BioAssay (NCATS).

The nature of test [1]: BET inhibitor-based combinations targeting novel dependencies in MECOM-rearranged (r) AML: SET-2 cell line (AID 2202231). Further: nearly all actives have a fitted effect of over 35% in size.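 On viability: plate controls were DMSO treated cells for no effect and wells without cells for full effect.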 The settings on record: SET-2 AML cells viability, CellTiter-Glo luminescence, 48 h; viability: active compounds read low, concentration not given here. A digest of the protocol: (§1)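 Here, 11-point titrations of each agent were applied to 500 seeded cells and incubated 48 hr; CellTiter-Glo signal, scaled against DMSO and empty wells, was integrated as AUC, then Z-scored within the individual line.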
In general terms: ATP-based viability assays read luminescence as a measure of living cells.

Test [2] in a line: BET inhibitor-based combinations targeting novel dependencies in MECOM-rearranged (r) AML: OCI-AML3 cell line (AID 2202232). Further: nearly all actives have a fitted effect of over 35% in size. The settings on record: Potency: OCI-AML3 viability. A digest of the protocol:
as §1

Test [3] can be described thus: BET inhibitor-based combinations targeting novel dependencies in MECOM-rearranged (r) AML: MV-4-11 cell line (AID 2202233). Further: nearly all actives have a fitted effect of over 45% in size. A digest of the protocol:
(§2)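 Normalized to DMSO and empty-well controls, the luminescence data from CellTiter-Glo after 48 hr drug exposure were fitted across 11 concentrations. Reported metrics are area under the dose-response curve and its Z-transformed form.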

Test [4] is described as follows: BET inhibitor-based combinations targeting novel dependencies in MECOM-rearranged (r) AML: HNT-34 cell line (AID 2202234). Further: nearly all actives have a fitted effect of over 35% in size. In a few lines: as §2
Test [5] in a line: BET inhibitor-based combinations targeting novel dependencies in MECOM-rearranged (r) AML: UCSD-AML1 cell line (AID 2202235). Further: nearly all actives have a fitted effect of over 40% in size. In a few lines:
as §2

The nature of test [6]: BET inhibitor-based combinations targeting novel dependencies in MECOM-rearranged (r) AML: AML-191 cell line (AID 2202236; further: nearly all actives have a fitted effect of over 35% in size). A digest of the protocol: as §1
The nature of test [7]: BET inhibitor-based combinations targeting novel dependencies in MECOM-rearranged (r) AML: AML-194 cell line (AID 2202237; further: nearly all actives have a fitted effect of over 40% in size). A digest of the protocol:
as §1

The structures appear in SMILES notation. Records with an inconclusive call do not appear. Values without a mark were called inactive. Active and inactive are the calls of the source. The call rests on the fitted dose curve; in most records, active means well fitted curve in the direction sought with a large enough effect; inconclusive means small, poorly fitted or top-dose-only effect, or another doubt; inactive means no such curve, though single readings can be large; an effect the other way counts as inactive or inconclusive.
Potency means the concentration at half of the fitted maximal effect.

Consider `C[C@@H](OC[C@@]1(c2ccccc2)CC[C@]2(CCC(=O)N2)CN1)c1cc(C(F)(F)F)cc(C(F)(F)F)c1`, for which the Potency in test [1] is 20900 nM (active); in test [2], 18600 nM (active); in test [3] it was 20900 nM (active); in test [4] it was 18600 nM (active); in test [5], 23500 nM (active); in test [6] it was 18600 nM (active). Besides, in test [7], the Potency was 26300 nM (active).

As for `CNCCCOc1cc(F)c(-c2c(Cl)nc3ncnn3c2N[C@@H](C)C(F)(F)F)c(F)c1`, the Potency in test [1] is 148 nM (active); in test [2], 83.3 nM (active); in test [3], 93.4 nM (active); in test [4], 74.2 nM (active); in test [5], 118 nM (active); in test [6], 93.4 nM (active). For the same molecule, the Potency in test [7] was 105 nM (active).

`CCS(=O)(=O)Nc1ccc2[nH]c(O)c(C(=Nc3ccc(CN4CCCCC4)cc3)c3ccccc3)c2c1`: the Potency in test [1] was 2630 nM (active); in test [2], 235 nM (active); in test [3], 29.5 nM (active); in test [4] it was 148 nM (active); in test [5] it was 833 nM (active); in test [6], 66.1 nM (active). In addition, the Potency in test [7] is 93.4 nM (active).

Regarding `COc1cc(Nc2cnc(C#N)c(O[C@H](C)CN(C)C)n2)ncc1-c1cnn(C)c1`, the Potency in test [1] is 3720 nM (active); in test [2], 1320 nM (active); in test [3], 742 nM (active); in test [4], 2950 nM (active); in test [5], 1860 nM (active); in test [6], 1860 nM (active). Besides, the Potency in test [7] is 1480 nM (active).

For the molecule `C/C(=N\NC(=S)N1CCC1)c1ccccn1`, the Potency in test [1] was 59 nM (active); in test [2], 37.2 nM (active); in test [3], 37.2 nM (active); in test [4] it was 37.2 nM (active); in test [5], 41.7 nM (active); in test [6], 37.2 nM (active). In addition, the Potency in test [7] is 41.7 nM (active).

What is called viability is a read-out of living cells in per cent, often relative to untreated cells. On to `COc1ccc([C@@H]2CC(=O)c3c(O)cc(O[C@@H]4O[C@H](CO[C@@H]5O[C@@H](C)[C@H](O)[C@@H](O)[C@H]5O)[C@@H](O)[C@H](O)[C@H]4O)cc3O2)cc1O`, for which the viability in test [1] was 119%. The Potency result in test [2], in test [3], in test [4], in test [5], in test [6] and in test [7] was “inactive” each time.

For `N#Cc1ccnc(N2C(=O)CC[C@H]2C(=O)N(c2cncc(F)c2)C(C(=O)NC2CC(F)(F)C2)c2ccccc2Cl)c1` (some centres undefined), in test [1], the viability was 91.5%. Besides, the Potency entry in test [2], in test [3], in test [4], in test [5], in test [6] and in test [7] was “inactive” each time.

For the molecule `CO[C@H]1/C=C/O[C@@]2(C)Oc3c(C)c(O)c4c(O)c(c5c(nc6cc(C)ccn65)c4c3C2=O)NC(=O)/C(C)=C\C=C\[C@H](C)[C@H](O)[C@@H](C)[C@@H](O)[C@@H](C)[C@H](OC(C)=O)[C@@H]1C`, the viability in test [1] is 111%. Moreover, the Potency result in test [2], in test [3], in test [4], in test [5], in test [6] and in test [7] was “inactive” each time.

Take `CC1(C)O[C@@H]2C[C@H]3[C@@H]4C[C@H](F)C5=CC(=O)C=C[C@]5(C)[C@@]4(F)[C@@H](O)C[C@]3(C)[C@]2(C(=O)CO)O1`: the viability in test [1] is 113%. In addition, the Potency entry in test [2], in test [3], in test [4], in test [5], in test [6] and in test [7] was “inactive” in each case.

Regarding `O=C(NO)c1cnc(NC2(c3ccccc3)CC2)nc1`, the Potency in test [1] was 6610 nM (active); in test [2], 5900 nM (active); in test [3], 3320 nM (active); in test [4], 6610 nM (active); in test [5], 8330 nM (active); in test [6], 7420 nM (active). Also, the Potency in test [7] was 8330 nM (active).

As to `COc1cc(OC)c(/C=C/S(=O)(=O)Cc2ccc(OC)c(OP(=O)(O)O)c2)c(OC)c1`, the Potency in test [1] is 132 nM (active); in test [2] it was 118 nM (active); in test [3], 132 nM (active); in test [4] it was 105 nM (active); in test [5] it was 118 nM (active); in test [6], 118 nM (active). Moreover, the Potency in test [7] is 118 nM (active).

For the molecule `CN(C)c1cc(NC(=O)CNC(C)(C)C)c(O)c2c1C[C@H]1C[C@H]3[C@H](N(C)C)C(=O)C(C(N)=O)=C(O)[C@]3(O)C(=O)C1=C2O`, the viability in test [1] was 74.8%. Besides, the Potency result in test [2], in test [3], in test [4], in test [6] and in test [7] was “inactive” in each case. Moreover, the Potency in test [5] is 4680 nM (active).

`O=C(NO)c1cnc(N2C[C@H]3C[C@@H]2CN3c2cc(C(F)(F)F)ccn2)nc1`: the Potency in test [1] was 2350 nM (active); in test [2], 3720 nM (active); in test [3], 2090 nM (active); in test [4] it was 3720 nM (active); in test [5], 3720 nM (active); in test [6] it was 4170 nM (active). Also, the Potency in test [7] is 4170 nM (active).

As for `Cc1ccc(C(=O)OCc2ccc([C@@H](CN)C(=O)Nc3ccc4cnccc4c3)cc2)c(C)c1`, the Potency in test [1] was 14400 nM (active); in test [2], 8110 nM (active); in test [3], 3230 nM (active); in test [4], 5120 nM (active); in test [5], 14400 nM (active); in test [6], 9100 nM (active). For the same molecule, in test [7], the Potency was 8110 nM (active).

`COC1=C(OC)C(=O)C(C/C=C(\C)CC/C=C(\C)CC/C=C(\C)CC/C=C(/C)CC/C=C(\C)CC/C=C(\C)CC/C=C(\C)CC/C=C(\C)CC/C=C(\C)CCC=C(C)C)=C(C)C1=O`: the viability in test [1] was 117%. Further, the Potency result in test [2], in test [3], in test [4], in test [5], in test [6] and in test [7] was “inactive” throughout.

Turning to `CC(C)[C@H]1C(=O)N[C@@H](CCCN=C(N)N)C(=O)NCC(=O)N[C@@H](CC(=O)O)C(=O)N[C@H](Cc2ccccc2)C(=O)N1C`, the viability in test [1] is 124%. Besides, the Potency result in test [2], in test [3], in test [4], in test [5], in test [6] and in test [7] was “inactive” throughout.

For `Cc1nnn(C)c1-c1cnc2c3ccc(C(C)(C)O)cc3n([C@H](c3ccccc3)C3CCOCC3)c2c1`, the Potency in test [1] was 14.8 nM (active); in test [2], 5.9 nM (active); in test [3], 4.2 nM (active); in test [4] it was 29.5 nM (active); in test [5], 26.3 nM (active); in test [6], 26.3 nM (active). Besides, the Potency in test [7] was 66.1 nM (active).
